M1 antag = human M1 muscarinic receptor antagonists, primary screen, CHO-K1 cells, Fluo-8 calcium fluorescence, 1536-well; Muscarinic acetylcholine receptor M1 (Homo sapiens), P11229; CHO-K1 hM1, ACh EC80 antagonist; inhibition, % at 3 µM; 360,000 tested, 1.3% active; AID 588852, 2011;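 active = percent inhibition above its own plate's cutoff, namely the mean of that plate's compound wells plus 3 SD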;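 also: peak over basal fluorescence ratio during 140 s after agonist addition; 0% = ACh EC80 plus DMSO and 100% = DMSO alone without agonist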
Target sequence (P11229 whole entry, looked up): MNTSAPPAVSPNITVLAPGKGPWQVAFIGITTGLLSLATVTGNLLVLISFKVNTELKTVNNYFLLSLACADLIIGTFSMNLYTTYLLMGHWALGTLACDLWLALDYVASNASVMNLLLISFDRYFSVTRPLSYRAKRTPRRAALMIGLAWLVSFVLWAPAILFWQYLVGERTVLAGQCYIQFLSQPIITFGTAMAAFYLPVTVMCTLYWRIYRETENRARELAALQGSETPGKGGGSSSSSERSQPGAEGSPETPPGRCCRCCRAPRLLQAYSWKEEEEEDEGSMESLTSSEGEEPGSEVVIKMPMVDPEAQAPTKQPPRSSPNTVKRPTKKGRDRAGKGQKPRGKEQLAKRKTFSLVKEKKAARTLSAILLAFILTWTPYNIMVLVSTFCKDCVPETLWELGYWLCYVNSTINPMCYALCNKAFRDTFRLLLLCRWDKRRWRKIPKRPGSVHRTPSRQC
CHRM1 agonist = human M1 muscarinic receptor agonists, primary screen, Fluo-8 calcium fluorescence, CHO-K1 cells, HTS | Muscarinic acetylcholine receptor M1 (Homo sapiens), P11229 | CHO-K1 hM1, agonist mode; 0% DMSO, 100% acetylcholine EC100 | activation, % at 3 µM | 360,000 tested, 0.33% active | AID 588814, 2011;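 active = activation above the run's mean compound activation plus 3 SD, cut at about 16% in these data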;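 also: peak over basal fluorescence ratio within a 140 s kinetic read after compound addition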
M1 PAM = human M1 muscarinic receptor positive allosteric modulators, primary screen, CHO-K1 cells, Fluo-8 calcium fluorescence, 1536-well; CHO-K1 hM1, ACh EC20; 0% = ACh EC20, 100% = maximal ACh; Muscarinic acetylcholine receptor M1 (Homo sapiens), P11229; 360,000 tested, 0.088% active; activation, % at 3 µM; in the data active = activation above about 19%, passing the limit was not always enough
CHO-K1 Ca antag = counter-screen for M1 antagonists: effect in parental CHO-K1 cells | ATP-induced calcium, Fluo-8 fluorescence | inhibition, % at 3 µM | 360,000 tested, 0.6% active;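 active = inhibition above a per-plate cutoff, the plate's mean sample inhibition plus 3 SD, cut at about 24% in these data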;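 also: 0% = DMSO plus EC80 ATP and 100% = DMSO alone without ATP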
M1 PAM parental = nonselective calcium activators in parental CHO-K1 cells, primary screen, counter-screen for M1 PAM project, cell-based, Fluo-8 calcium fluorescence, full deck, 1536-well. ATP EC20; 0% at ATP EC20, 100% at ATP max. activation, % at 3 µM. 360,000 tested, 0.02% active. AID 602247, 2012;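 active = activation above the run cutoff, the mean activation of all test compounds plus 3 SD, cut at about 40% in these data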;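 also: peak over basal fluorescence ratio in a 140 s read after ATP addition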
CHO-K1 Ca ag = counter-screen for M1 agonists: effect in parental CHO-K1 cells; Fluo-8 calcium fluorescence; scaled to maximal ATP response, vehicle zero; activation, % at 3 µM; 360,000 tested, 0.48% active; AID 602248, 2012; in the data active = activation above about 15%;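 also: untransfected CHO-K1 host cells lacking M1 receptor as counterscreen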
* = called active by the depositor; . = no result shown. Hits are enriched below; roughly 2.3% of the tested compounds scored in any of these assays.

SMILES	M1 antag	CHRM1 agonist	M1 PAM	CHO-K1 Ca antag	M1 PAM parental	CHO-K1 Ca ag
COc1ccc(-c2nc(N3CCCCCC3)sc2C(=O)c2ccccc2)cc1	-8	-3	-3	52*	4	4
CC[N+](CC)(CC#Cc1ccccc1)CC#Cc1ccccc1	42*	-7	-20	-11	8	0
Cc1ccc(S(=O)(=O)N2C[C@H]3C(=O)C[C@@H](c4ccccc4)N(S(=O)(=O)c4ccc(C)cc4)[C@H]3C[C@H]2c2ccccc2Cl)cc1	1	-3	-1	7	11	0
CCCCc1cc2ccccc2c(OCCN(C)C)n1	56*	-7	-28	-18	19	3
COC(=O)C1=C(N)OC2=C(C(=O)CC(C)(C)C2)C1c1cc2c(cc1Cl)OCO2 (configuration not stated)	-10	-7	6	-1	10	1
Cc1ccc2nc(C(C)(C)C)c(Cc3cccc(Cl)c3)n2c1	70*	-8	-26	4	-10	0
CCOc1ccc(C(C(=O)NCC2CCCO2)N(Cc2cccc(OC)c2)C(=O)c2snc(C(N)=O)c2N)cc1 (configuration not stated)	2	-2	2	3	-13	1
CSC1=NSC2=NC(=O)/C(=C\c3ccc(OC(=O)c4ccco4)cc3)C(=N)N12	-4	-3	4	-14	11	0
Cc1oc(-c2ccccc2F)nc1CS(=O)(=O)CC(=O)NC1CCCC(C)C1C (configuration not stated)	-13	-1	9	-6	20	1
Nc1nc2ccc(Cl)cc2cc1C(=O)NCc1ccc(Oc2ccccc2)cc1	.	.	.	28*	-6	6
CC(=O)c1ccc(NC(=O)CSc2nc(=O)n3cccc(C)c3n2)cc1	-9	-2	6	44*	18	0
O=[N+]([O-])c1ccc(C[n+]2ccc(Cc3ccccc3)cc2)cc1	28*	-14	-31	-6	16	0
COc1cccc(C(=O)NCCS(=O)(=O)NCc2ccco2)c1	-14	-3	7	37*	8	1
COC(=O)Cc1ccc(OC2(C)CCN(Cc3ccc(-c4ccccn4)cc3)C2)cc1 (configuration not stated)	59*	-8	-30	5	2	1
O=C(COC(=O)c1cc(S(=O)(=O)N2CCCC2)ccc1O)Nc1ccc(SC(F)F)cc1	10	5	-4	12	14	15*
Clc1ccc(CN2CCc3c([nH]c4ccccc34)C2)cc1Cl	-3	-11	4	-3	-1	0
COc1ccc(NC(=S)N2CCN(C(c3ccccc3)c3ccccc3)CC2)c(OC)c1	46*	-14	-33	-8	22	1
Cn1c(COc2ccccc2)nnc1SCC(=O)NC1CCCC1	7	-3	-12	1	-6	0
CCOc1ccccc1NC(=O)COC(=O)C(CC)c1ccccc1 (configuration not stated)	-6	-10	3	-13	20	1
Cc1ccc(OCCn2cncn2)c([N+](=O)[O-])c1	-8	10	14	-1	17	19*
OC(c1ccc(CN2CCCCC2)cc1)c1ncc(-c2ccccc2)[nH]1 (configuration not stated)	-1	-7	0	5	-14	0
Cc1ccc(S(=O)(=O)NCCc2ccncc2)cc1C	2	-11	-3	11	13	18*
COc1cc(/C=C/C(O)=C/C(=O)/C=C/c2ccc(O)cc2)ccc1O	39*	18*	-20	19	-10	17*
CC(=O)c1ccc(OCc2cc(C(=O)N3CCCCC3c3cccnc3)no2)cc1 (configuration not stated)	4	5	-5	-1	-5	16*
COc1cc(CNc2ncnc3c2ncn3[C@H]2CN(Cc3ccco3)C[C@@H](CO)O2)cc(OC)c1OC	-5	-4	3	-9	2	0
SMILES	M1 antag	CHRM1 agonist	M1 PAM	CHO-K1 Ca antag	M1 PAM parental	CHO-K1 Ca ag
Cc1ccc2c(c1)N(CCC(=O)NC1CCCCC1C)C(=O)CO2 (configuration not stated)	-13	-4	16	-4	-16	0
CCC(c1nnnn1Cc1cccs1)N1CCN(c2nc3ccccc3s2)CC1 (configuration not stated)	16	-2	.	48*	7	4
CCOC(=O)C1=C(SCC)c2cc3c(n2C1=O)CCCC3	2	-6	-1	-4	4	-1
CCOC(=O)C1[C@H]2C(=O)N(C(C)c3ccc(OC)cc3)C[C@]23C=C[C@H]1O3 (some centres not stated)	69*	-9	-21	-9	28	1
CC1CCCCN1CCNC(=O)c1cc2c(-c3ccccc3F)nn(C)c2s1 (configuration not stated)	1	-6	0	0	-1	1
C=Cc1ccc(C(=O)N2CCCC(Nc3ccc4c(c3)OCCO4)C2)cc1 (configuration not stated)	-10	-2	11	-21	31	4
N=c1c2c(n(Cc3ccc(Br)cc3)c3c1CCC3)CCCC2	26*	-10	-25	14	-12	0
O=C(NCCc1cccs1)Nc1ccc2nc([C@@H]3O[C@H](CO)[C@@H](O)[C@H]3O)[nH]c2c1	-21	-1	13	-9	22	0
c1ccn2cc(C34CC5CC(CC(C5)C3)C4)nc2c1	54*	-6	-23	-25	17	1
COc1ccc(N=C2SCC(=O)N2CCc2ccc(OC)c(OC)c2)cc1	36	-1	-15	7	-1	8
CN1/C(=C/C=C(C#N)C#N)C(C)(C)c2ccccc21	-10	0	9	-17	17	1
CC(C)N1CCN(C(=O)c2ccc(OC3CCN(CCc4ccccc4)CC3)cc2)CC1	43*	-6	-20	0	7	0
OC(CSc1ccccc1)CN1CCN(c2cccc(Cl)c2)CC1 (configuration not stated)	-8	25*	-3	-12	11	2
CCn1c(NCc2ccccn2)nc2ccccc21	1	-2	5	24*	-8	0
